Compound activity (PubChem)
This is a sample that favours compounds with a hit; in the whole collection about 3% have one here.
USP1 inh = inhibitors of human USP1/UAF1 deubiquitinase; O94782; recombinant USP1/UAF1, Ub-Rhodamine cleavage fluorescence; Potency, µM (doses to about 57.1 µM), for the others: at the top dose activity change, negative = inhibition, actives largely listed as inhibitors; hit rate 0.23% among 390,000; also: % is scaled to controls: 0 for no effect and ±100 for the full control effect; nearly all actives have a fitted effect of over 60% in size
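USP1/UAF1 complex (1 nM) preincubated 15 min at room temperature with compound, then Ub-Rho substrate (150 nM final) added. Kinetic fluorescence at 480/540 nm over 6 reads at 60 s intervals; 50 mM HEPES pH 7.8, 0.5 mM EDTA, 0.1 mg/ml BSA, 1 mM TCEP, 0.01% Tween-20.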
TSG101-PTAP inh = blocks PTAP/TSG101 interaction to inhibit HIV-1 budding; Fluorescence polarization, FITC-PTAP peptide / Tsg101 binding; Potency, µM (top dose mostly 115 µM), inactives show at the top dose activity change, negative = inhibition, hits mostly inhibitors; 340,000 tested, under 10 active; active = well fitted inhibition curve with a large enough effect in the main read-out, with a control signal flat, not every such curve was filed as active; inconclusive = small, poorly fitted or top-dose-only effect, or effect the other way, or a change in a side signal; inactive = no such curve, though single readings can be large or run the other way; also: % of control where 0% means no effect
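FP read-out: FITC-PTAP peptide, 50 nM final, binding Tsg101 binding domain, 10 uM final; 20 min, r.t.; 10 mM HEPES pH 7.5, 0.15 M NaCl, 0.01% Tween 20, 3 mM EDTA, 0.1 mM TCEP.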
PLK1 PBD inh = PLK1 (human) polo-box domain binding inhibition; P53350; Plk1 PBD binding of FITC phosphopeptide, fluorescence polarization; Potency, µM, for inactives: max response, negative = inhibition, usual class: inhibitors; hit rate 2.8% among 360,000; also: series mostly up to about 57 µM; % is scaled to controls: 0 for no effect and ±100 for the full control effect; nearly all actives have a fitted effect of over 65% in size
VDR inh = blocks the human vitamin D receptor. P11473. VDR-SRC2-3 peptide fluorescence polarization, 2 h. Potency, µM, for inactives: max response, negative = inhibition, most hits filed as inhibitors. hit rate 0.93% among 400,000. AID 504847; also: % is scaled to controls: 0 for no effect and ±100 for the full control effect
Target sequence (P11473 whole entry, looked up): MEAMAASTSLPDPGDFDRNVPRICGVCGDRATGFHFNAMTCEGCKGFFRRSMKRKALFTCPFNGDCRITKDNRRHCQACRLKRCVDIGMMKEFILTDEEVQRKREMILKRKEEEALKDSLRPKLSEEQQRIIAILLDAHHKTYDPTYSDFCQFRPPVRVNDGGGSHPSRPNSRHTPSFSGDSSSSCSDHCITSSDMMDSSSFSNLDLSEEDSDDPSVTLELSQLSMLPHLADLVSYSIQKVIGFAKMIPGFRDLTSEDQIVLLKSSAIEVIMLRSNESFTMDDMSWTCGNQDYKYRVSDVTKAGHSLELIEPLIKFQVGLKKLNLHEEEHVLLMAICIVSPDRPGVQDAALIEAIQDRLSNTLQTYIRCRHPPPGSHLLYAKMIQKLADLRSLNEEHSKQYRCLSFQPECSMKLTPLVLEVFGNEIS
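Two reagent solutions held at 4 deg C in the dark were dispensed, compounds pinned at 23 nl, and the mixture incubated 2 h at room temperature. Read-out: fluorescence polarization of VDR–SRC2-3 peptide binding.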
GCN5L2 inh = inhibitors of human GCN5L2 histone acetyltransferase | Q92830 | GCN5L2 HAT assay, ThioGlo1 CoA-SH fluorescence | Potency, µM (series often up to 58.9 µM), inactives show at the top dose activity change, negative = inhibition, hits mostly inhibitors | hit rate 0.21% among 390,000; also: % is scaled to controls: 0 for no effect and ±100 for the full control effect
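Enzyme at 20nM final was mixed with library compounds for 15 min at room temperature. Peptide H3(1-25) at 75uM, acetyl-CoA at 70uM and ThioGlo1 at 50uM were then added. Plates were read immediately and after 20 min (Ex340nm/Em540nm).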
Numbers without * were called inactive; ? = inconclusive; · = no result given. Unless noted, calls follow the shape of the dose curve; as a rule, active = well fitted curve in the direction sought with a large enough effect; inconclusive = small, poorly fitted or top-dose-only effect, or another doubt; inactive = no such curve, though single readings can be large; an effect the other way counts as inactive or inconclusive. Potency is read from the fitted curve at half-maximal effect.

SMILES	USP1 inh	TSG101-PTAP inh	PLK1 PBD inh	VDR inh	GCN5L2 inh
CCOc1ccc(C(=O)Nc2ccc3oc(-c4ccc5ccccc5c4)nc3c2)cc1	2%	·	·	-8%	0%
CC(=O)c1ccc(N2CCN(c3ncnc4onc(-c5ccc(Cl)cc5)c34)CC2)cc1	-31%	·	·	?	-3%
CCc1ccccc1NC(=O)CN1C(=O)c2cccnc2Sc2ccccc21	11%	·	·	6%	-4%
CCc1ccccc1NC(=O)CCCN1C(=O)CCn2nc(-c3cn(C)c4ccccc34)cc21	-3%	·	·	5%	-10%
Cc1oc(-c2ccccc2F)nc1CSCC(=O)NC1CCC(C)CC1 (stereo unspecified)	-14%	-1%	-4%	-4%	-1%
Cc1cc(C)c(C)c(OCC(=O)Nc2ccc(S(=O)(=O)Nc3nc(C)cc(C)n3)cc2)c1	-20%	·	·	2%	1%
O=[N+]([O-])c1cccnc1S(=O)(=O)c1ccccc1	-20%	-7%	-23%	?	0%
CCC(C(=O)NC1C(=O)N2C(C(=O)O)=C(CSc3nnc(C)s3)CSC12)c1ccccc1 (stereo unspecified)	-15%	-3%	24µM*	?	-4%
CC(=O)N1CCN(C)CC1	·	·	·	-16%	-2%
CC1CCc2c(sc(NC(=O)CSc3ncn[nH]3)c2C#N)C1 (stereo unspecified)	-22%	-2%	3%	-26%	-1%
COc1ccc(NC(=S)NCc2ccco2)cc1	-23%	0%	-5%	-3%	-6%
COC(=O)[C@H](C)NC(=O)Nc1ccc(S(N)(=O)=O)cc1	-25%	-8%	-6%	-17%	-3%
Cc1ccc(S(=O)(=O)N(C)c2nc3ccccc3[nH]c2=S)cc1	-11%	1%	11µM*	?	?
O=C(COC(=O)/C=C/c1ccc(Cl)cc1)NCCN1C(=O)CSC1=O	-13%	-2%	17µM*	-23%	-2%
Cc1ccc(Cl)cc1N1CCN(Cc2nc3ccsc3c(=O)[nH]2)CC1	-22%	-6%	30µM*	3%	0%
C=CCN=Cc1sc2ccc(OCC)cc2c1O	·	·	·	·	-8%
CCOC(=O)C1=NOC(COc2ccccc2C=O)C1 (stereo unspecified)	-15%	0%	27µM*	?	-14%
COc1cc(C=O)ccc1OC(=O)c1cccnc1	0%	-6%	-5%	17%	1%
Cc1cc(C)c(C)c(S(=O)(=O)ON2C(=O)c3ccccc3C2=O)c1C	-5%	0%	6.7µM*	22µM*	-1%
CCCOc1ccc(C(=O)Nc2ccc(NC(=O)c3ccccc3)c(Br)c2)cc1	?	·	·	-7%	-5%
O=C(N/N=C/c1ccccc1OC(=O)c1ccc2c(c1)OCO2)c1cccc(F)c1	-14%	0%	-9%	-16%	-3%
O=C1c2ccccc2C(=O)C12OC2c1cccc2ccccc12 (stereo unspecified)	14µM*	-2%	?	13µM*	-8%
O=C1C2C3C=CC(C3)C2C(=O)N1CCN1CCN(Cc2ccc([N+](=O)[O-])cc2)CC1 (stereo unspecified)	-13%	1%	21µM*	?	14%
CC1CCN(C(=O)c2ccc(NC(=O)c3nsc4ccccc34)cc2)CC1	?	·	·	-4%	-3%
CN(C)[C@@H]1C(=O)C(C(=O)NCN2CCCC2)=C(O)[C@@]2(O)C(=O)C3=C(O)c4c(O)cccc4[C@@](C)(O)C3CC12 (stereo partly specified)	·	·	·	·	6.3µM*
CCC(=O)OC1(C)C(=O)C2=COC(c3ccc(OC)cc3)=CC2=C(Br)C1=O (stereo unspecified)	35µM*	-8%	?	?	-3%
